Several values for one entry are separate records, joined by “and”; a condition that tells them apart may be missing. Identical values can stand only once. Inconclusive results are not listed. A number with no mark means an inactive call. Activity calls are given as the source filed them. Calls follow the shape of the dose curve; as a rule, active = well fitted inhibition curve with a large enough effect; inconclusive = small, poorly fitted or top-dose-only effect; inactive = flat fitted curve, though single readings scatter.

One experiment has as its system CRL-7250. Briefly: Cytotoxic Profiling of Annotated Libraries Using Quantitative High-Throughput Screening (AID 1296008). The settings on record: Five cell lines viability, CellTiter-Glo ATP luminescence, 48-72 h; max response: stronger effect = lower value. In outline:
(§1)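 Cytotoxicity was measured as CellTiter-Glo ATP luminescence, read after 10 min at room temperature. Compound treatment of the cells lasted 48 or 72 hr at 37 degrees Celsius in a qHTS format.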
A general note: Cellular ATP, detected with luciferase, serves as a proxy for viable cell number.

Another experiment concerns NIH3T3. Described as above. The following applies: Five cell lines viability, CellTiter-Glo ATP luminescence, 48-72 h; max response: stronger effect = lower value. In outline:
as §1

In a further experiment the test system is MCC-13. Briefly: qHTS assay to identify novel small-molecules to repurpose for Merkel cell carcinoma treatment (AID 1296009). The settings on record: MCC and control cell lines, CellTiter-Glo viability, 72 h; series mostly up to 46 µM. In outline:
(§2)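 72 hr, 37 degree celsius; NPC 8-pt / MIPE 11-pt dose response; compound pinned in DMSO; CellTiter-Glo, 10 min RT, luminescence; normalized to no-cell and DMSO controls.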
In general terms: Quantitative high-throughput screening tests each substance at several concentrations.

The next experiment concerns MKL-1. The description is as above. The settings on record: MCC and control cell lines, CellTiter-Glo viability, 72 h; series mostly up to 46 µM. In outline:
as §2

A further experiment concerns HEK293. Briefly: Cytotoxic Profiling of Annotated Libraries Using Quantitative High-Throughput Screening (AID 1296008). The following applies: Five cell lines viability, CellTiter-Glo ATP luminescence, 48-72 h; max response: stronger effect = lower value. The gist of the method: as §1
A further experiment concerns KB-3-1. The description is as above. The following applies: Five cell lines viability, CellTiter-Glo ATP luminescence, 48-72 h; max response: stronger effect = lower value. In outline: as §1
A further experiment deals with MCC-26. Briefly: qHTS assay to identify novel small-molecules to repurpose for Merkel cell carcinoma treatment (AID 1296009). The settings on record: MCC and control cell lines, CellTiter-Glo viability, 72 h; series mostly up to 46 µM. The gist of the method: as §2
Experiment [1] concerns HaCat. As to the kind of experiment: Cytotoxic Profiling of Annotated Libraries Using Quantitative High-Throughput Screening (AID 1296008). The settings on record: Five cell lines viability, CellTiter-Glo ATP luminescence, 48-72 h; max response: stronger effect = lower value. In outline:
as §1

The test system of experiment [2] is HACAT. Briefly: qHTS assay to identify novel small-molecules to repurpose for Merkel cell carcinoma treatment (AID 1296009). The following applies: MCC and control cell lines, CellTiter-Glo viability, 72 h; at 44.8 µM (top of the series) unless noted. In outline: as §2
For another experiment, the system named is HEK293T. Described as above. The settings on record: MCC and control cell lines, CellTiter-Glo viability, 72 h; at 44.8 µM (top of the series) unless noted. The gist of the method:
as §2
% is scaled to controls: 0 for no effect and ±100 for the full control effect; potency is read from the fitted curve at half-maximal effect.
Also: nearly all actives have a fitted effect of over 60% in size.

On to `COc1cc(C=C2CCC/C(=C\c3ccc(O)c(OC)c3)C2=O)ccc1O`, for which the Potency with CRL-7250 is 15 µM (active); in the experiment with NIH3T3, 16.8 µM (active); in the experiment on MCC-13, 26.6 µM (active); in the experiment with MKL-1 it was 4.22 µM (active).

Regarding `CCN(CC)CCOc1ccc(C(O)(Cc2ccc(Cl)cc2)c2ccc(C)cc2)cc1` (centres undefined), the Potency was 9.44 µM (active) in the experiment on HEK293 and 16.4 µM (active) in the experiment on KB-3-1.

As for `O=c1c(-c2ccccc2)c1-c1ccccc1`, the Potency was 23.7 µM (active) in the experiment on HEK293 and 26.6 µM (active) in the experiment on MKL-1. Also, the Potency result with MCC-26 was “inactive”.

`O=C(N/N=C/c1ccccc1O)c1ccncc1`: the max response is -6.14% in the experiment on HaCat [1] and 8.17% with KB-3-1. The Potency in the experiment on NIH3T3 is 16.8 µM (active); in the experiment with MCC-26 it was 9.44 µM (active); in the experiment on MKL-1, 1.06 µM (active).

Take `COc1ccc(CCN2CCC(Nc3nc4ccccc4n3Cc3ccc(F)cc3)CC2)cc1`: the Potency in the experiment with HEK293 is 9.44 µM (active); in the experiment with NIH3T3, 4.73 µM (active); in the experiment with MCC-13, 23.7 µM (active).

Consider `CCN(CC)CCOC(=O)C(c1ccccc1)C1CCCCC1` (centres undefined), for which the result with HaCat [1] and in the experiment on HACAT [2] was inactive. Further, the max response with KB-3-1 is -2.77%. Further, the Potency result with MCC-13, with MCC-26 and in the experiment with MKL-1 was “inactive” each time.

On to `NC(=NCCCCCCN=C(N)/N=C(\N)Nc1ccc(Cl)cc1)/N=C(\N)Nc1ccc(Cl)cc1`, for which the Potency in the experiment with HEK293 was 7.5 µM (active) and 7.31 µM (active); in the experiment on KB-3-1 it was 8.2 µM (active); with MCC-13, 26.6 µM (active); in the experiment with MKL-1, 6.68 µM (active).

In the case of `Oc1c(I)cc(Cl)c2cccnc12`, the outcome in the experiment with HaCat [1] and in the experiment with HACAT [2] was inactive. In addition, the max response in the experiment on KB-3-1 is -8.86%.

With `CCN(CC)C(=O)/C(C#N)=C/c1cc(O)c(O)c([N+](=O)[O-])c1`, the max response is -12.8% in the experiment on HEK293, -5.03% in the experiment with HaCat [1] and 3.63% in the experiment on KB-3-1. Besides, the Potency entry in the experiment on MCC-13 and in the experiment with MCC-26 was “inactive” each time.

For `Cc1cc(N)c2cc(NC(=O)Nc3ccc4nc(C)cc(N)c4c3)ccc2n1`, the figures for the max response with HaCat [1], with KB-3-1 and with NIH3T3 were -0.42%, -4.37% and -1.27%, respectively. In addition, the Potency entry in the experiment on MCC-13 and with MCC-26 was “inactive” each time.

For the compound `CC(=O)OCC(=O)[C@@]12N=C(C)O[C@@H]1C[C@H]1[C@@H]3CCC4=CC(=O)C=C[C@]4(C)[C@H]3[C@@H](O)C[C@@]12C`, the compound was classed as inactive with HEK293, in the experiment on HaCat [1], in the experiment with HACAT [2] and in the experiment with HEK293T. In addition, the results for the max response in the experiment on KB-3-1 and in the experiment on NIH3T3 were 7.15% and -1.08%, respectively. In addition, the Potency entry with MCC-13, with MCC-26 and with MKL-1 was “inactive” each time.

Regarding `O=C(Nc1ccc(Oc2ccc(Cl)cc2)c(Cl)c1)c1cc(I)cc(I)c1O`, the max response is -12.5% with CRL-7250, 1.19% with HaCat [1] and 0.252% in the experiment with NIH3T3. The Potency entry with MCC-13, with MCC-26 and in the experiment on MKL-1 was “inactive” throughout.

As for `Cc1c(C)n(Cc2ccccc2)c2ccc(C(=O)OCCN(C)C)cc12`, the compound was classed as inactive in the experiment with HaCat [1] and in the experiment on HACAT [2]. Also, the max response in the experiment on KB-3-1 is 1.73%. The Potency entry with MCC-13, in the experiment on MCC-26 and in the experiment with MKL-1 was “inactive” in each case.

On to `CC(C)=CCC1C(=O)N(c2ccccc2)N(c2ccccc2)C1=O`, for which the results for the max response in the experiment on CRL-7250, with KB-3-1 and in the experiment on NIH3T3 were -25.1%, -9.06% and -29%, respectively. In addition, the Potency result with MCC-13 and with MCC-26 was “inactive” in each case.

For `O=S1(=O)c2cccc3cccc(c23)N1CCCN1CCN(c2ccc(F)cc2)CC1`, the values for the max response with HaCat [1], in the experiment with KB-3-1 and in the experiment with NIH3T3 were -0.344%, -1.2% and -13.9%, respectively. The Potency entry with MCC-13, in the experiment with MCC-26 and in the experiment on MKL-1 was “inactive” each time.

With `OC[C@H]1O[C@@H](n2cnc3c(=S)nc[nH]c32)[C@H](O)[C@@H]1O`, the Potency with HEK293 is 4.73 µM (active); in the experiment on HaCat [1] it was 2.99 µM (active); with NIH3T3, 1.88 µM (active); in the experiment with MCC-13, 2.11 µM (active). In addition, in the experiment on MCC-26, the Potency result was “inactive”.

With `Oc1c(I)cc(I)c2cccnc12`, the result in the experiment with HaCat [1] and with HACAT [2] was inactive. The max response in the experiment on KB-3-1 is -18.8%. Also, the Potency entry in the experiment on MCC-13 and in the experiment with MCC-26 was “inactive” in each case. Moreover, the Potency in the experiment with MKL-1 is 18.8 µM (active).

In the case of `C[C@@H](CN(C)C)CN1c2ccccc2Sc2ccccc21`, the max response in the experiment on HaCat [1] was -0.198%; in the experiment with KB-3-1 it was -9.85%; in the experiment with NIH3T3, -1.51%. The Potency entry in the experiment with MCC-13 and in the experiment with MCC-26 was “inactive” in each case.

In the case of `O=C(COc1ccc(Cl)cc1)N1CCN(Cc2ccc3c(c2)OCO3)CC1`, the max response in the experiment on CRL-7250 is -27.2%; in the experiment with KB-3-1, -11.1%; with NIH3T3, 0.953%. Moreover, the Potency result with MCC-13, with MCC-26 and in the experiment on MKL-1 was “inactive” in each case.

The values are drawn from PubChem BioAssay (NCATS).
